Source: PubChem BioAssay
An excerpt weighted towards active compounds, which were near 12% of everything screened.
Sm TGR inh = S. mansoni TGR enzyme inhibition | Q962Y6 | purified TGR, DTNB reduction, TNB absorbance 405 nm | Potency, µM (highest dose often 114 µM), without a hit: at the top dose activity change, negative = inhibition, hits mostly inhibitors | 360,000 tested, 3% active | AID 485364; also: % is scaled to controls: 0 for no effect and ±100 for the full control effect; nearly all actives have a fitted effect of over 60% in size
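TGR 20 nM + NADPH 100 uM (dispensed conc.), cpd preinc 15 min RT; start with NADPH (500 uM addition) then DTNB (15 mM addition). Kinetic TNB absorbance, 405 nm filter. Four-parameter Hill fit across titration.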
Pf growth 96h = P. falciparum growth inhibition at 96 hours; P. falciparum luciferase reporter growth, 96 h; Potency, µM (highest dose often 28.7 µM), without a hit: at the top dose activity change, negative = inhibition, hits mostly inhibitors; 320,000 tested, 6.9% active; AID 504834; also: % is scaled to controls: 0 for no effect and ±100 for the full control effect
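96 h incubation, 37 C, 5% CO2, of luciferase-reporter P. falciparum-infected RBCs (2% hematocrit, 0.05% parasitemia final) with test compounds; endpoint luminescence.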
Pf growth 48h = P. falciparum growth inhibition at 48 hours (one generation). P. falciparum luciferase growth in erythrocytes, 48 h. AID 504832. Potency, µM (series often up to 28.7 µM), without a hit: at the highest dose activity change, negative = inhibition, usual class: inhibitors. 310,000 tested, 5.9% active; also: % is scaled to controls: 0 for no effect and ±100 for the full control effect
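Erythrocytes infected with P. falciparum carrying an integrated firefly luciferase reporter (2% hematocrit, 0.1% parasitemia final) were exposed to compounds in RPMI 1640 with 0.5% Albumax at 37 C, 5% CO2. Growth inhibition was scored as reduced luminescence.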
SARS PLpro yeast = blocks SARS-CoV papain-like protease in a yeast assay; 330,000 tested, 0.19% active; Potency, µM (doses to about 32.9 µM), for the others: at the highest dose activity, positive = growth rescue, actives largely listed as activators; S. cerevisiae expressing SARS-CoV PLpro, growth rescue; calls by dose curve; also: 0% is about no effect; nearly all actives have a fitted effect of over 55% in size
Active calls of the source: *; [ ] = remark or other dose. Unless noted, calls follow the shape of the dose curve; as a rule, active = well fitted curve in the direction sought with a large enough effect; inconclusive = small, poorly fitted or top-dose-only effect, or another doubt; inactive = no such curve, though single readings can be large; an effect the other way counts as inactive or inconclusive. Potency is read from the fitted curve at half-maximal effect.

Results for COCCn1c(=O)[nH]c2cc(C(=O)NCc3ccccc3)ccc2c1=O ?
Sm TGR inh: -2%; Pf growth 96h: 1.5µM*; SARS PLpro yeast: 4%

How did O=C(/C=C/c1ccco1)c1ccc(O)cc1 do in these assays?
Sm TGR inh: 3.5µM*; Pf growth 96h: 195%; Pf growth 48h: 208%; SARS PLpro yeast: 1%

How did COc1cc2c(cc1OC)n(Cc1cccc(C(F)(F)F)c1)c(=O)n1nc(-c3ccccc3)nc21 do in these assays?
Sm TGR inh: 0%

Results for COc1ccc(CCNCC(=O)Nc2ccccc2C(F)(F)F)cc1 ?
Sm TGR inh: -7%; Pf growth 96h: -28%; Pf growth 48h: 13µM*; SARS PLpro yeast: -1%

Results for CCOC(=O)N1CCC(Nc2c(NCCN3CCN(Cc4ccccc4)CC3)c(=O)c2=O)CC1 ?
Sm TGR inh: 0%; Pf growth 96h: 0%; Pf growth 48h: -1%; SARS PLpro yeast: 0%

Results for Cc1ccc(-c2cccc(C(=O)NCc3ccccc3)n2)c2ccccc12 ?
Sm TGR inh: -1%; Pf growth 96h: 13µM*; Pf growth 48h: inconclusive; SARS PLpro yeast: 7%

Results for COc1ccc(CN(C)CC(O)COC(c2ccc(OC)cc2)c2ccc(OC)cc2)cc1 (centres undefined) ?
Sm TGR inh: 1%; Pf growth 96h: inconclusive; Pf growth 48h: 13µM*; SARS PLpro yeast: 2%

Results for OC1CCCN(CC(O)COC(c2ccc(F)cc2)c2ccc(F)cc2)C1 (centres undefined) ?
Sm TGR inh: -9%; Pf growth 96h: 2.1µM*; Pf growth 48h: 2.6µM*; SARS PLpro yeast: 2%

How did CCOC(=O)c1ccccc1NC(=O)c1nn(-c2ccc(C)cc2)c(=O)n(C)c1=O do in these assays?
Sm TGR inh: 8%

How did N=c1n(CCN2CCCCC2)c2ccccc2n1CC(=O)c1cccs1 do in these assays?
Sm TGR inh: -3%; Pf growth 96h: 10µM*; Pf growth 48h: 12µM*; SARS PLpro yeast: -1%

How did Oc1ccccc1/C=N/NC(=S)NC1CC2C=CC1C2 (centres undefined) do in these assays?
Sm TGR inh: 4%; Pf growth 96h: 0.93µM*; Pf growth 48h: inconclusive; SARS PLpro yeast: 0%

How did COc1ccc(-c2cc(C(F)(F)F)n3ncc(C(=O)N4CCc5ccccc5C4)c3n2)cc1 do in these assays?
Sm TGR inh: 18%; Pf growth 96h: 25%; Pf growth 48h: 9.3µM*; SARS PLpro yeast: 0%

What do the screens show for `Cc1cc2c(c(=O)o1)C1O[C@](c3ccsc3)(Cc3ccccc31)O2`?
Sm TGR inh: inconclusive; Pf growth 96h: inconclusive; Pf growth 48h: 1.9µM*; SARS PLpro yeast: 4%[6.58 µM]

What do the screens show for `COc1ccc(-c2cc(C(F)(F)F)nc(S(=O)(=O)CCCC(=O)Nc3cccc(O)c3)n2)cc1OC`?
Sm TGR inh: 35µM*; Pf growth 96h: -4%; Pf growth 48h: inconclusive; SARS PLpro yeast: -2%

What do the screens show for `COc1ccc(N2CCN(CC(=O)Nc3ccccc3C(=O)NCc3ccccc3)CC2)cc1`?
Sm TGR inh: -20%; Pf growth 96h: inconclusive; Pf growth 48h: 13µM*; SARS PLpro yeast: 1%

How did Cc1ccc(NC(=O)c2ccc(N/N=C/c3cccc(O)c3)c([N+](=O)[O-])c2)cc1 do in these assays?
Sm TGR inh: -10%; Pf growth 96h: 5.2µM*; Pf growth 48h: inconclusive; SARS PLpro yeast: 2%

What do the screens show for `CNC(=O)C1CCN(C(=O)N2CC(C)Oc3ccc(Cl)cc32)CC1` (centres undefined)?
Sm TGR inh: -3%

Results for Cc1ccc(NC(=O)c2cc(C)nn2-c2ccccc2)cc1 ?
Sm TGR inh: inconclusive; Pf growth 96h: 13µM*; SARS PLpro yeast: -5%

What do the screens show for `CCc1c(C)sc2nc(C(C)C)nc(SCC(=O)N3CCc4ccccc4C3)c12`?
Sm TGR inh: 2%; Pf growth 96h: 13µM*; Pf growth 48h: 12µM*; SARS PLpro yeast: 5%

What do the screens show for `Cc1ccc(S(=O)(=O)N2CCOCC2)cc1C(=O)Nc1ccccc1C(=O)O`?
Sm TGR inh: 8%

What do the screens show for `CC(C)C[C@@H]1NC(=O)[C@H](Cc2ccc(O)cc2)NC(=O)c2cc([N+](=O)[O-])cc(I)c2NCCC[C@@H](C(N)=O)NC1=O`?
Sm TGR inh: -17%; Pf growth 96h: 10µM*; Pf growth 48h: inconclusive; SARS PLpro yeast: 13%

How did CNc1ccc(Br)cc(C(=O)/C=C/c2ccc3c(c2)OCO3)c1=O do in these assays?
Sm TGR inh: 2.8µM*; Pf growth 96h: inconclusive; Pf growth 48h: 15%; SARS PLpro yeast: -11%

What do the screens show for `COC(=O)c1ccc2c(=O)n(CCCCCC(=O)N3CCN(c4cc(C)ccc4C)CC3)c(=O)[nH]c2c1`?
Sm TGR inh: -2%

Results for Cc1cccc2sc(N(Cc3cccnc3)C(=O)COc3ccccc3)nc12 ?
Sm TGR inh: 4%

Results for O=C(CO)C(O)C(O)C(O)CO (centres undefined) ?
Sm TGR inh: 0%; Pf growth 96h: 14%; Pf growth 48h: inconclusive; SARS PLpro yeast: 8%

How did CCCCCCCC(=O)Nc1cc(C(=O)NCc2ccc(C)cc2)ccc1N1CCC2(CC1)CC(c1ccccc1)=NO2 do in these assays?
Sm TGR inh: -3%; Pf growth 96h: inconclusive; Pf growth 48h: -15%; SARS PLpro yeast: 4%

Results for COCCCNC(=O)CSc1nc2cc3c(cc2c(=O)n1CCCC(=O)NCc1ccc(OC)cc1)OCO3 ?
Sm TGR inh: 5%; Pf growth 96h: 10µM*; Pf growth 48h: -16%; SARS PLpro yeast: 0%

Results for O=C(C[n+]1cc(-c2ccccc2)n2c1CCC2)c1cccs1 ?
Sm TGR inh: -6%; Pf growth 96h: inconclusive; Pf growth 48h: inconclusive; SARS PLpro yeast: 0%

How did CCOC(=O)CN1C(=O)/C(=C/c2cccc(Br)c2)Oc2ccccc21 do in these assays?
Sm TGR inh: -5%; Pf growth 96h: 18%; Pf growth 48h: inconclusive; SARS PLpro yeast: -1%

What do the screens show for `CSc1ccc(CCNC(=O)Cn2ncc3c(=O)oc4ccccc4c32)cc1`?
Sm TGR inh: -17%

Results for Cc1cc2cc(C=C(C#N)C#N)c(Cl)nc2cc1C ?
Sm TGR inh: 3.2µM*; Pf growth 96h: 6%; Pf growth 48h: 31%; SARS PLpro yeast: -17%

Results for Cc1ccc(C(=O)Nc2cccc(S(=O)(=O)N3CCCC3)c2)o1 ?
Sm TGR inh: -10%; Pf growth 96h: inconclusive; Pf growth 48h: inconclusive; SARS PLpro yeast: -1%

What do the screens show for `Cc1nonc1NC(=O)CSc1nc2ccccc2o1`?
Sm TGR inh: 5%; Pf growth 96h: 36%; Pf growth 48h: 13µM*; SARS PLpro yeast: 0%

What do the screens show for `COCCn1c(SCC(=O)N2CCC(C)CC2)nc2ccccc2c1=O`?
Sm TGR inh: 0%; Pf growth 96h: -10%; Pf growth 48h: -29%; SARS PLpro yeast: 4%

What do the screens show for `CCOC(=O)c1c(C)[nH]c(C)c1C(=O)COC(=O)c1cccc(S(=O)(=O)N(CC)CC)c1`?
Sm TGR inh: -4%; Pf growth 96h: 9.3µM*; Pf growth 48h: 15µM*; SARS PLpro yeast: -8%

Results for O=C(CN1C2=NCCCN2c2ccccc21)c1ccc([N+](=O)[O-])cc1 ?
Sm TGR inh: -9%; Pf growth 96h: inconclusive; Pf growth 48h: 1.9µM*; SARS PLpro yeast: 3%

Results for CC(C)[C@H](NC(=O)OCc1ccccc1)C(=O)N[C@@H](Cc1c[nH]c2ccccc12)C(=O)O ?
Sm TGR inh: -1%; Pf growth 96h: inconclusive; Pf growth 48h: 12%; SARS PLpro yeast: 1%
